# Values joined by “and” are separate entries in the source; they are usually repeats but may differ in a detail not shown here. Identical values can stand only once.
# Legend:
# Details in all cases: Compound concentration 20.0 uM, Protein concentration 2.0 uM, Result type QC Liability
# [1] = target: Tyrosine-protein kinase ABL1 (Homo sapiens) (UniProt P00519)
# [2] = target: Cyclin-dependent kinase 2 (Homo sapiens) (UniProt P24941)
# [3] = target: Casein kinase I isoform delta (Homo sapiens) (UniProt P48730)
# [4] = target: Glycogen synthase kinase-3 beta (Homo sapiens) (UniProt P49841)
# [5] = target: Mitogen-activated protein kinase 1 (Homo sapiens) (UniProt P28482)
# [6] = target: T1, Aurora kinase A (Homo sapiens) (UniProt O14965)
# T1 sequence (whole entry): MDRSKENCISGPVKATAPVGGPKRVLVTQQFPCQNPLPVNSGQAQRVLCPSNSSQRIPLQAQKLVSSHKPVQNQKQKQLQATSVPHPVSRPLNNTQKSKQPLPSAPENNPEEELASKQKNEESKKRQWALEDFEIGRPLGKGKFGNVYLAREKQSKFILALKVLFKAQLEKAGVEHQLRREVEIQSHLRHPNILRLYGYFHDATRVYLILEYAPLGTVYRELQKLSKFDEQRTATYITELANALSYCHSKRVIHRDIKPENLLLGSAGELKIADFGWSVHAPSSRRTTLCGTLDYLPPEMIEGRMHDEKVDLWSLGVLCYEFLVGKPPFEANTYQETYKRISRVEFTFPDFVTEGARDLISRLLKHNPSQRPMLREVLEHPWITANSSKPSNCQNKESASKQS
# Sequence of Glycogen synthase kinase-3 beta (Homo sapiens) (P49841 whole entry, looked up): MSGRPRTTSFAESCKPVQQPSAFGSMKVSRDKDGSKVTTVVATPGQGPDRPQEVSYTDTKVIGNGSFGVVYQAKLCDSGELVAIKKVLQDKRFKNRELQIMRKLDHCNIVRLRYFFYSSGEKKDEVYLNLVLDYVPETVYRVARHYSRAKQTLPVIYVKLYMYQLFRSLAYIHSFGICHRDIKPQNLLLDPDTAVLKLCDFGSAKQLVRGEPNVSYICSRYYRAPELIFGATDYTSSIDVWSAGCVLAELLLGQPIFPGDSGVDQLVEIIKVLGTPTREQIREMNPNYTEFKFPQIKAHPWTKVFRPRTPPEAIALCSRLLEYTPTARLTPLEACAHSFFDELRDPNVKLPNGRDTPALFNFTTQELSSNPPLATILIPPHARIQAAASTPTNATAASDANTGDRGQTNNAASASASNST
# Sequence of Mitogen-activated protein kinase 1 (Homo sapiens) (P28482 whole entry): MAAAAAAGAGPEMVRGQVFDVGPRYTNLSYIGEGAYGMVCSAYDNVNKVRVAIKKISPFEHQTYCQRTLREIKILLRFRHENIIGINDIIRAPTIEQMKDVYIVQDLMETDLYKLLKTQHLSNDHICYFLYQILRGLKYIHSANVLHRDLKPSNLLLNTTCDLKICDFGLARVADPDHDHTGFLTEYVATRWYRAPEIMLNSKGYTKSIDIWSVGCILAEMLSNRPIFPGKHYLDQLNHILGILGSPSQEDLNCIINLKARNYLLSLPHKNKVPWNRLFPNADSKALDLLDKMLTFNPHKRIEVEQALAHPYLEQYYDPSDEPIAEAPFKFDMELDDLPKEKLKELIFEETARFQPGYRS
# Sequence of Casein kinase I isoform delta (Homo sapiens) (P48730 whole entry, looked up, canonical isoform): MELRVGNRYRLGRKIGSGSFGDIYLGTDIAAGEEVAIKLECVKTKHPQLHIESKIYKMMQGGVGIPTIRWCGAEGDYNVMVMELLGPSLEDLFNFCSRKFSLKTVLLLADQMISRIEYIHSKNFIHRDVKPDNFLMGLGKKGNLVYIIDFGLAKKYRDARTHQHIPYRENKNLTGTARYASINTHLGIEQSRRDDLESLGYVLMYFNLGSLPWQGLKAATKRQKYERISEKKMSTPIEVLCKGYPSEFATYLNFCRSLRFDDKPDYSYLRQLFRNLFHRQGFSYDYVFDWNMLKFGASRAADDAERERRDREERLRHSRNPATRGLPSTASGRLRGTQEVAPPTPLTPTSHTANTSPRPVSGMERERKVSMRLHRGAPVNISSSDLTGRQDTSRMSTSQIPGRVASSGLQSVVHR
# Sequence of Tyrosine-protein kinase ABL1 (Homo sapiens) (P00519 whole entry): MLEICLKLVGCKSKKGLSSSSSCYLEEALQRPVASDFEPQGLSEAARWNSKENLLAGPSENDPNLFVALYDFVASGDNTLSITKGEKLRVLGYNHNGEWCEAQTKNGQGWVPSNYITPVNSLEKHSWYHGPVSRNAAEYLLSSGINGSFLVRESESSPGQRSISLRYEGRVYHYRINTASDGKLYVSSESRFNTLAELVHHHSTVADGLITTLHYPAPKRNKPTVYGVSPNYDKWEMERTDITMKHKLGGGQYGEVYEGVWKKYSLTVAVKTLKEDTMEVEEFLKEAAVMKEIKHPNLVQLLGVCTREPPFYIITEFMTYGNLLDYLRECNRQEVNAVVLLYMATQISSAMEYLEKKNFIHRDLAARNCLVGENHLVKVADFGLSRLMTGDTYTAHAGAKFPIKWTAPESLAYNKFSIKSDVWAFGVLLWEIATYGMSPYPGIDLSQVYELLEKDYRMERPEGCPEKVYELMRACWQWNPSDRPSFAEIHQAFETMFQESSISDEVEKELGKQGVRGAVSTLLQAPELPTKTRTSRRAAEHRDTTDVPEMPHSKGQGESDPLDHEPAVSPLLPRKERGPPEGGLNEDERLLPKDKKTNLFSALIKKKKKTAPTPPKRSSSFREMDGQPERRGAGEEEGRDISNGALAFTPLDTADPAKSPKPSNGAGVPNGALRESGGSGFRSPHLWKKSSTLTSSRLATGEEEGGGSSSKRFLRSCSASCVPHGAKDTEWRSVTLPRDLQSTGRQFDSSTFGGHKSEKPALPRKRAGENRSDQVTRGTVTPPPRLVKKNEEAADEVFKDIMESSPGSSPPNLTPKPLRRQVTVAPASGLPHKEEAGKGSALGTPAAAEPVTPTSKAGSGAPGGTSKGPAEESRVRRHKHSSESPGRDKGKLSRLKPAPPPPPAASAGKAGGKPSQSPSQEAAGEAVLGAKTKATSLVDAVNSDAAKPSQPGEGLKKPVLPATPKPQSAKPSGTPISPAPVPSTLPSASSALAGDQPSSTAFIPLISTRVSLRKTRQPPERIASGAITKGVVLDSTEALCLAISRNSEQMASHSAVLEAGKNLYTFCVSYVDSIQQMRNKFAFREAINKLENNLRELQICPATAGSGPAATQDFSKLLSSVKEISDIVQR
SMILES,ΔTm [1] [°C],ΔTm [2],ΔTm [3],ΔTm [4],ΔTm [5],ΔTm [6]
COC(=O)Nc1nc2c(s1)-c1c(c(-c3cccnc3)nn1-c1ccc(C3(N(C)C)CC3)cc1)CC2,0.57,0.64 °C,-0.25 °C,-0.71 °C,0.36 °C,-0.79 °C
CC1CNCCc2c1nc1ccnn1c2N1CC(C(=O)N2CCC(C)(C)C2)C1 (stereo not drawn),0.04,0.37 °C,0.46 °C,-0.58 °C,0.2 °C,-0.21 °C
NS(=O)(=O)c1ccc(Nc2nc(OCC3CCCCC3)c3nc[nH]c3n2)cc1,5.71,–,0.51 °C,5.83 °C,2.65 °C,7.68 °C
C[C@@H]1COCCN1c1cc(=O)n2c(n1)N(Cc1cncc(Cl)c1)[C@H](C(F)(F)F)CC2,0.53,0.54 °C,0.16 °C,0.4 °C,0.34 °C,-0.23 °C
COc1cc(-c2cncc(-c3ccc(N4CCN(C(C)C)CC4)cc3)c2C)cc(F)c1C(N)=O,1.79,0.61 °C,0.92 °C,1.06 °C,0.21 °C,-0.31 °C
COc1cc2ncnc(Nc3cccc(O)c3)c2cc1OC,8.2,–,2.54 °C,3.7 °C,0.61 °C,2.79 °C
Cc1nc(-c2ccc(C(F)(F)F)cc2)sc1C(=O)NCc1ccc(OC(C)(C)C(=O)O)cc1,0.61,0.76 °C,0.63 °C,-0.64 °C,0.34 °C,0.59 °C
Clc1ccccc1C(c1ccccc1)(c1ccccc1)n1ccnc1,-1.2,-1.88 °C,-0.72 °C,-2.38 °C,-0.79 °C,-2.33 °C
NC1(c2ccc(-c3nc4c(O)ccnn4c3-c3ccccc3)cc2)CCC1,0.22,-0.34 °C,0.07 °C,-0.72 °C,0.46 °C,0.43 °C
Cc1c(-c2c(F)cc(C(N)=O)c3[nH]c4c(c23)CC[C@H](C(C)(C)O)C4)cccc1-n1c(=O)c2cccc(F)c2n(C)c1=O,3.83,0.48 °C,0.11 °C,0.79 °C,-0.33 °C,10.9 °C
CCOCCn1cc(C(=O)Nc2ccc(-n3nc(-c4cccnc4)cc3C(F)(F)F)cn2)ccc1=O,0.3,-1.4 °C,0.33 °C,-0.71 °C,-0.58 °C,0.16 °C
Cc1ccc(-n2nc(C(C)(C)C)cc2NC(=O)Nc2ccc(OCCN3CCOCC3)c3ccccc23)cc1,–,1.17 °C and 1.39 °C,3.31 °C and 1.35 °C,3.17 °C and 2.68 °C,0.43 °C and 1.14 °C,0.18 °C and 0.11 °C
Cn1cc(-n2cnc3c(NCc4nc5cc(Cl)c(Cl)cc5[nH]4)nc(N4CCOCC4)nc32)cn1,-0.15,0.06 °C,-0.03 °C,2.12 °C,-0.02 °C,0.53 °C
COc1cc2nc([C@@H]3CCCS(=O)(=O)C3)n(C)c2cc1NC(=O)c1cccc(C(C)(F)F)n1,0.81,0.09 °C,0.86 °C,-1.39 °C,0.05 °C,1.82 °C
Nc1ncc2c(n1)-c1c([nH]c3ccc(C4=CCOCC4)cc13)CCC2,0.44,1.02 °C,2.29 °C,0.71 °C,-0.03 °C,1.93 °C
CC1(C)C(=O)N([C@H]2CCc3c(O)cccc32)c2nc(Nc3cccc(CN4CCCC4)c3)ncc21,–,6.13 °C,2.09 °C,6.72 °C,5.19 °C,12.8 °C
CCCCCCC(Sc1nc(Cl)cc(NCc2ccc(-c3ccccc3)cc2)n1)C(=O)O (stereo not drawn),-0.03,-0.83 °C,0 °C,0 °C,0 °C,-1.22 °C

# Source: ChEMBL document CHEMBL5308504, “Tm Shift (DSF) assay results for EUbOPEN Chemogenomics Library” (2023)
